# According to PubChem BioAssay:
# Activity calls are given as the source filed them.
# Columns and labels:
# [1] = E. coli DRC41 culture turbidity changes, primary screen, E. coli filamentation inducer project, strain DRC41, OD650, 48 h (AID 1152);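 further: E. coli MC1000 strain DRC41 lacking acrAB efflux pump and sulA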; details: E. coli DRC41 (acrAB sulA), higher = more signal, called active from +8 up or from −8 down
# [2] = small-molecule binders of probe aLefty1, primary screen, biochemical, small-molecule microarray, 635/667 nm fluorescence (AID 1153); details: higher = more signal;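 further: score merges spot fluorescence with signal-to-noise ratio from the scanned slide images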
# [3] = PSAC antagonists in infected red cells, primary screen, cell-based, P. falciparum Indochina, OD700, 1 h (AID 1154); details: P. falciparum Indochina infected RBC osmotic lysis, higher = more signal, called active from +8 up or from −8 down
# [4] = PSAC antagonists in infected red cells, primary screen, cell-based, P. falciparum Indochina, OD700, 2 h (AID 1155);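 further: lysis reports solute entry through the parasite surface anion channel PSAC; channel blockers reduce lysis of infected cells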; details: P. falciparum Indochina infected erythrocytes, osmotic lysis OD700; higher = more signal, called active from +8 up or from −8 down
# [5] = osmotic lysis modulators in infected erythrocytes, primary screen, PSAC antagonist project, cell-based, P. falciparum Indochina, OD700, 3 h (AID 1156); details: higher = more signal, called active from +8 up or from −8 down
# [6] = PSAC antagonists in infected red cells, primary screen, cell-based, P. falciparum Indochina, OD700, 18 h (AID 1157); details: P. falciparum Indochina infected erythrocytes, osmotic lysis OD700, 18 h; higher = more signal, called active from +8 up or from −8 down
# [7] = modulators of S6 phosphorylation in cells, primary screen, cell-based, A549, cytoblot, luminescence, serum-stimulated (AID 1158); details: A549 phospho-S6 cytoblot, 5 h, higher = more signal;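 further: serum-stimulated A549 lung adenocarcinoma cells; signal is phosphorylated S6 detected by cytoblot immunostaining with HRP secondary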
# [8] = target: NADPH oxidase 2 (Homo sapiens) (UniProt P04839); test: NOX2-dependent H2O2 signal modulators, primary screen, NOX inhibitor project, cell-based, HEK293-NOX2, PMA-stimulated, Amplex Red fluorescence (AID 1159); details: 45 min, higher = more signal, called active from +8 up or from −8 down; further: test concentration not given here
# [9] = target: NADPH oxidase 4 (Homo sapiens) (UniProt Q9NPH5); test: NOX4-dependent H2O2 signal modulators, primary screen, NOX inhibitor project, cell-based, HEK293-NOX4, tetracycline-induced, Amplex Red fluorescence (AID 1160); details: 45 min, higher = more signal, called active from +8 up or from −8 down
# [10] = target: NADPH oxidase 5 (Homo sapiens) (UniProt Q96PH1); test: NOX5-dependent H2O2 signal modulators, primary screen, NOX inhibitor project, cell-based, HEK293-NOX5, Amplex Red fluorescence (AID 1161); details: HEK293-NOX5, ionomycin, 45 min, higher = more signal
# Chain of NADPH oxidase 5 (Homo sapiens) (Q96PH1 whole entry, looked up): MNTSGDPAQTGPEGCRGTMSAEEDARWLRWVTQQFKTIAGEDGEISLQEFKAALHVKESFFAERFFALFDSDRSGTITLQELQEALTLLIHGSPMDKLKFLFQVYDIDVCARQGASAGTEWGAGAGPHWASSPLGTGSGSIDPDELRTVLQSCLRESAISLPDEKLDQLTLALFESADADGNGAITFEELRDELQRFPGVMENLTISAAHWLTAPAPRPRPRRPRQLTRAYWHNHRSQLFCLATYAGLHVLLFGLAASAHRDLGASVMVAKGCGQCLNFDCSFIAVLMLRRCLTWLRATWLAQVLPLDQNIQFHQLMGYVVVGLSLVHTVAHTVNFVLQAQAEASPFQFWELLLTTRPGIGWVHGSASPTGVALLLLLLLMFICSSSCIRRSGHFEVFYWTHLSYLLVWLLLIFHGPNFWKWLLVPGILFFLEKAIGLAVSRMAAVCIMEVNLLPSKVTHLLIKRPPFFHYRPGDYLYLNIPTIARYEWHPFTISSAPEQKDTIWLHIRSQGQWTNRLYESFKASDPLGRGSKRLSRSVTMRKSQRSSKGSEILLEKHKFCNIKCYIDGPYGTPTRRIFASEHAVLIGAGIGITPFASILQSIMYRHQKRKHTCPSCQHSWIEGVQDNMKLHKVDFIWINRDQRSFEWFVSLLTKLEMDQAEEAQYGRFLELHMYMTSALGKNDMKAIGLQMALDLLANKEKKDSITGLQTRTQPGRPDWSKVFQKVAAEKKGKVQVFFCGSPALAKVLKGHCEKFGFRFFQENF
# Chain of NADPH oxidase 2 (Homo sapiens) (P04839 whole entry, looked up): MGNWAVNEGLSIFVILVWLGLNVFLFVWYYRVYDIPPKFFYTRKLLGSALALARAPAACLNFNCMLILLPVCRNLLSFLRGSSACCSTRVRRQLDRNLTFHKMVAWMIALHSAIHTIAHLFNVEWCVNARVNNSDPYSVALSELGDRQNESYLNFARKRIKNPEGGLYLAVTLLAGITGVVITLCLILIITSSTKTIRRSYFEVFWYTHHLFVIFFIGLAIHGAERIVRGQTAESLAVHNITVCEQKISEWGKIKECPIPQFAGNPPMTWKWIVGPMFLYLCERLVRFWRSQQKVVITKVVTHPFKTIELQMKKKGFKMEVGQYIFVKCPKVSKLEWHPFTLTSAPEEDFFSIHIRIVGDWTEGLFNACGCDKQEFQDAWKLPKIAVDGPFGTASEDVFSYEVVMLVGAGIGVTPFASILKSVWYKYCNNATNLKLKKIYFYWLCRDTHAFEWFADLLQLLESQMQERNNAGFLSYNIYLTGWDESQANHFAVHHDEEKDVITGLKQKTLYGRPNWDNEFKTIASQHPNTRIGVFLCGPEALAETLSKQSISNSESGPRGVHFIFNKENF
# Chain of NADPH oxidase 4 (Homo sapiens) (Q9NPH5 whole entry, looked up): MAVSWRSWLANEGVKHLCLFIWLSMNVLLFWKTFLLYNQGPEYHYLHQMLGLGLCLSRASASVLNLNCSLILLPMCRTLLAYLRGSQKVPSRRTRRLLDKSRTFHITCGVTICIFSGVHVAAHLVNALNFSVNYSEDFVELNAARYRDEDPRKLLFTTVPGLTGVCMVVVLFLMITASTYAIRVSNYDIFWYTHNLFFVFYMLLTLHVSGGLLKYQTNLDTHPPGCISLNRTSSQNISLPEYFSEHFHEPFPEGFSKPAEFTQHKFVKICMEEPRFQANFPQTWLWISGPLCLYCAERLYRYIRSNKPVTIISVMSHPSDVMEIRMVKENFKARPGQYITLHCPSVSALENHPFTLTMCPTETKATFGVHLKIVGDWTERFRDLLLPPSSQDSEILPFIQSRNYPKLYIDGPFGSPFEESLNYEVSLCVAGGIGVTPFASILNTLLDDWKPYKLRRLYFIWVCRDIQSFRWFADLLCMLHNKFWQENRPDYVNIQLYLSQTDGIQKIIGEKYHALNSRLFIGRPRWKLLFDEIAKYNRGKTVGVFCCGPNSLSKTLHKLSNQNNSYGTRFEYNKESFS
SMILES,z-score [1],composite z-score [2],z-score [3],z-score [4],z-score [5],z-score [6],z-score [7],z-score [8],z-score [9],z-score [10]
O=C1[C@H]2[C@H]3[C@H](O)[C@H](O)CC(=NOC[C@@H](O)COCc4ccco4)[C@H]3CC[C@H]2C(=O)N1c1ccc(F)cc1F,-0.575 (inactive),0.153,1.12 (inactive),-0.479 (inactive),0.679 (inactive),-1.14 (inactive),1.69,-0.249 (inactive),0.498 (inactive),1.09
O=c1n(-c2ccccc2)c(=O)n2n1CC[C@@H]1C(=NOCc3ccccc3)[C@H]3O[C@H]3[C@@H](O)[C@@H]12,-0.422 (inactive),-0.514,6.33 (inactive),0.0311 (inactive),0.349 (inactive),0.425 (inactive),-0.302,-3.43 (inactive),-0.13 (inactive),0.183
CC(C)CON=C1C[C@@H](O)[C@@H](O)[C@@H]2[C@@H]3C(=O)N(C4CCCCC4)C(=O)[C@@H]3CC[C@@H]12,-1.24 (inactive),-0.0662,-0.133 (inactive),-0.346 (inactive),-0.383 (inactive),-0.0384 (inactive),-0.354,1 (inactive),-1.59 (inactive),-0.143
COC(=O)CC=C[C@@H](C)[C@@H](C=NOC[C@H]1O[C@H](c2ccccc2)C=C[C@@H]1Oc1ccc(OC)cc1)NS(=O)(=O)c1ccc(C)cc1,-0.272 (inactive),-0.147,4.79 (inactive),1.56 (inactive),0.949 (inactive),0.857 (inactive),0.0859,-0.273 (inactive),0.0179 (inactive),-0.523
CO[C@H]1COC(=O)CC=C[C@H](C)[C@@H](OC)COC(=O)[C@@H](C)COC(=O)CC=C[C@@H]1C,-0.513 (inactive),-0.193,-0.435 (inactive),0.106 (inactive),0.033 (inactive),-0.213 (inactive),-0.0875,-1.46 (inactive),0.28 (inactive),0.18
CC(C)=NOC[C@@H](C)[C@H](OCc1ccccc1)C(C)C,0.287 (inactive),0.103,0.641 (inactive),0.503 (inactive),0.795 (inactive),0.39 (inactive),0.453,0.409 (inactive),-1.72 (inactive),-1
CC(=O)OC[C@H]1O[C@@H](ON=C(C)CCN2CCCc3nc(C)c(C)cc32)[C@H](OC(C)=O)[C@@H](OC(C)=O)[C@@H]1OC(C)=O,-1.13 (inactive),-0.115,-0.72 (inactive),0.0956 (inactive),1.01 (inactive),-1.18 (inactive),0.649,0.502 (inactive),-1.36 (inactive),-1.09
COc1cc(O)c(C(=O)C=Cc2ccc3c(c2)OCO3)c(OC)c1,-0.59 (inactive),0.0056,18.9 (active),2.42 (inactive),0.484 (inactive),0.885 (inactive),-0.523,0.0679 (inactive),0.142 (inactive),-0.0252
Cn1c(=O)n2n(c1=O)[C@H]1[C@H](O)[C@@H]3O[C@@H]3C(=O)[C@H]1CC2,0.498 (inactive),-0.0984,-0.259 (inactive),-0.0607 (inactive),-0.596 (inactive),0.18 (inactive),-0.0231,-1.2 (inactive),0.171 (inactive),0.888
CCc1cc2c(nc1CC)CCN(CCC(C)=NO[C@@H](C)c1cn([C@H](CO)Cc3ccccc3)nn1)C2,0.0933 (inactive),-0.0011,4.48 (inactive),0.586 (inactive),-0.0919 (inactive),0.49 (inactive),0.434,-1.4 (inactive),0.033 (inactive),0.858
COc1cccc([C@H]2Oc3ccc(OC)cc3C(=NOC(C)CN3CCCCc4nc(C)c(C)cc43)[C@@H]2O)c1 (stereo not given in full),0.751 (inactive),-0.103,1.82 (inactive),0.59 (inactive),0.32 (inactive),0.342 (inactive),-0.887,-2.44 (inactive),-0.284 (inactive),-0.892
CCOC(=O)NN=C1C[C@@H](O)[C@@H](O)[C@@H]2[C@@H]3C(=O)N([C@@H](C)c4ccccc4)C(=O)[C@@H]3CC[C@H]12,0.0575 (inactive),0.119,0.65 (inactive),0.452 (inactive),-0.011 (inactive),0.378 (inactive),-0.34,1.35 (inactive),0.67 (inactive),-0.657
C=C(C)C(=O)OCC1CN2[C@@H](CC[C@@H](C)[C@@H]2c2ccc(Br)cc2)C(=O)O1 (stereo not given in full),-0.949 (inactive),0.183,3.23 (inactive),0.672 (inactive),0.189 (inactive),0.491 (inactive),-0.48,-0.0685 (inactive),-0.149 (inactive),-0.475
O=C1[C@H]2[C@H]3[C@H](O)[C@H](O)CC(=NOC[C@@H](O)COCc4ccco4)[C@H]3CC[C@H]2C(=O)N1Cc1ccccc1,0.0413 (inactive),-0.154,0.376 (inactive),-0.599 (inactive),-0.409 (inactive),-1.53 (inactive),1.43,-0.0116 (inactive),0.967 (inactive),0.0182
COC(=O)[C@H](C)NC(=O)CCC1CC(OC(=O)NCCc2ccc(F)cc2)CC2(CCCC(COC(=O)NCCC(C)C)O2)O1 (stereo not given in full),-0.484 (inactive),0.0844,21.1 (active),4.7 (inactive),0.0444 (inactive),0.266 (inactive),1.14,0.341 (inactive),0.302 (inactive),-0.385
C=CC1=C[C@H](O)[C@@H]2O[C@@H]2C12OCCCO2,0.104 (inactive),-0.275,-0.179 (inactive),0.191 (inactive),-0.264 (inactive),-0.121 (inactive),-0.495,-1.11 (inactive),0.617 (inactive),0.629
COC(=O)[C@H](C)NC(=O)CCC1CC(OC(=O)NCc2ccc3c(c2)OCO3)CC2(CCCC(COC(=O)NCCc3ccccc3OC)O2)O1 (stereo not given in full),-0.0563 (inactive),-0.162,20.9 (active),5.56 (inactive),-0.257 (inactive),0.566 (inactive),1.15,0.221 (inactive),0.301 (inactive),0.339
C=Cc1ccc([C@H]2N[C@H](C(=O)O)CC[C@@H]2C)cc1,0.374 (inactive),-0.338,-0.27 (inactive),-0.344 (inactive),-1.26 (inactive),-0.267 (inactive),-0.599,1.06 (inactive),-0.0223 (inactive),0.0584
CC(CCN1CCCCc2nc(C)c(C)cc21)=NO[C@H](C)c1cn([C@H](CO)Cc2ccccc2)nn1,0.285 (inactive),-0.0162,2.87 (inactive),1.16 (inactive),0.758 (inactive),0.589 (inactive),-0.286,-0.939 (inactive),0.0532 (inactive),0.477
O=C1[C@H]2[C@H]3[C@H](O)[C@H](O)CC(=NOCc4ccccc4)[C@@H]3CC[C@H]2C(=O)N1c1ccc(F)cc1F,-0.246 (inactive),-0.391,1.17 (inactive),-0.56 (inactive),0.512 (inactive),-1.36 (inactive),2.35,-0.409 (inactive),0.18 (inactive),0.343
CCOC(=O)NN=C1C[C@@H](O)[C@@H](O)[C@@H]2[C@@H]3C(=O)N(Cc4ccccc4)C(=O)[C@@H]3CC[C@H]12,-0.356 (inactive),-0.332,1.39 (inactive),-0.673 (inactive),-0.0654 (inactive),-1.36 (inactive),0.577,1.15 (inactive),0.547 (inactive),0.0313
CC(CCN1CCCc2nc(C)c(C)cc21)=NOC(C)CN1CCCCc2nc(C)c(C)cc21 (stereo not given),-0.702 (inactive),0.123,2.12 (inactive),0.193 (inactive),0.564 (inactive),0.415 (inactive),-0.775,-0.397 (inactive),-1.71 (inactive),-0.496
COC(=O)[C@@H]1CC[C@H](C)[C@@H](c2ccc(C)cc2)N1C(=O)c1ccc(C=NO[C@@H](C)c2cn([C@H](CO)Cc3ccccc3)nn2)cc1,0.442 (inactive),-0.0615,4.57 (inactive),1.12 (inactive),0.809 (inactive),0.907 (inactive),0.406,-3.24 (inactive),-1.13 (inactive),-3.8
